Screens: PubChem BioAssay, Broad Institute
The list is not random: actives were taken first. Their share in the collection is about 2.1%.
aSyn 5UTR inh: MLPCN primary screen, SNCA 5' untranslated region. alpha-synuclein 5'UTR reporter, inhibitor activity. inhibition, % (tested at 7.5 µM). hit rate 0.82% among 300,000. AID 1813, 2009; in the data active = inhibition above about 60%; inconclusive = no clear call, values can overlap the other calls;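 note: H4 neuroglioblastoma cells stably carrying SNCA 5'UTR luciferase fusion; 0% = DMSO wells and 100% = positive control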
Shn3 inh set2: reduction of Shn3 3'UTR firefly luciferase signal, primary screen, Schnurri-3 inhibitor project, cell-based, Clone20 osteoblasts, set 2; Clone20 osteoblast Shn3 3'UTR firefly luciferase, 24 h; inhibition, % at 12.5 µM; hit rate 0.52% among 360,000; AID 588674, 2011;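 active = mean inhibition of at least 75% with every replicate also reaching 75%; inconclusive = mean inhibition at least 75% but some replicate below; inactive = mean inhibition below 75%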;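 note: 0% = median of neutral control wells and 100% = pilot-screen positive control compound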
PAX8 reporter: inhibitors of PAX8-driven TPO luciferase reporter, primary screen, RMG-I cells, single concentration. inhibition, % at 12.6 µM. hit rate 1.2% among 360,000. SteadyGlo, 24 h;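 active = mean replicate inhibition at least 60% with every replicate also reaching 60%; inconclusive = only one of the two criteria is met; inactive = mean below 60% and not all replicates reaching 60%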;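 note: luciferase light reporting Pax8 driven TPO promoter activity; plate controls were median of neutral control wells for no effect and mitoxantrone controls for full effect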
MITF TRPM1 inh: inhibitors of MITF-dependent TRPM1 promoter reporter, primary screen, cell-based, SK-MEL-5, single point, luciferase. SK-MEL-5 TRPM1 promoter luciferase, 24 h. inhibition, % at 12.5 µM. hit rate 0.83% among 330,000;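 active = mean inhibition across replicates of 60% or more, whatever share of single replicates reaches that level; inconclusive = some that reach 60%, reason not given; inactive = mean inhibition across replicates below 60%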
EBV LMP1 NFkB: EBV LMP1-driven NF-kappaB luciferase reporter inhibitors, primary screen, cell-based, luminescence, single point | LMP1-induced NF-kappaB luciferase reporter cells | inhibition, % at 12.5 µM | hit rate 0.69% among 350,000 | AID 504558, 2011; in the data active = inhibition above about 41%; inconclusive = no clear call, values can overlap the other calls;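 note: 0% = neutral control wells and 100% = reference inhibitor control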
An asterisk follows results filed as active.

What do the screens show for `Cc1ccc(S(=O)(=O)Nc2ccc3c(c2)C(=O)N([C@@H](C)CO)C[C@@H](C)[C@@H](CN(C)S(=O)(=O)c2ccc(F)cc2)OCCCC[C@@H](C)O3)cc1`?
PAX8 reporter: 68*

Results for Cc1cc(Nc2ccccc2)c2c([N+](=O)[O-])cc(C)c(C)c2n1 ?
aSyn 5UTR inh: 44; Shn3 inh set2: 14; MITF TRPM1 inh: -1; EBV LMP1 NFkB: 42*

Results for CC1(C)N=C(N)N=C(N)N1c1ccc(CCCCc2ccccc2)cc1 ?
Shn3 inh set2: 89*; PAX8 reporter: 68*; EBV LMP1 NFkB: 54*

How did O=C(C[C@@H]1CC[C@@H]2[C@H](COC[C@@H](O)CN2C(=O)c2ccncc2)O1)NC1Cc2ccccc2C1 do in these assays?
PAX8 reporter: 17

Results for CC(=O)Nc1cccc(C(=O)/C=C/c2ccc(C)cc2)c1 ?
aSyn 5UTR inh: -123; Shn3 inh set2: -9; PAX8 reporter: 75*; MITF TRPM1 inh: 23; EBV LMP1 NFkB: 4

How did O=C(Nc1cccc(F)c1)N[C@H]1CC[C@@H](CCNS(=O)(=O)c2cccc(Cl)c2)O[C@@H]1CO do in these assays?
PAX8 reporter: -22

How did Cc1cccc(Nc2nc(N)c([N+](=O)[O-])c(N3CC(C)CC(C)C3)n2)c1 (stereo not drawn) do in these assays?
aSyn 5UTR inh: 28; Shn3 inh set2: 10; PAX8 reporter: 71*; MITF TRPM1 inh: 7; EBV LMP1 NFkB: 1

Results for Nc1nc2c(ncn2-c2ccccc2)c(=O)[nH]1 ?
Shn3 inh set2: -17; PAX8 reporter: -12; MITF TRPM1 inh: 7; EBV LMP1 NFkB: -18

Results for O[C@@H]1[C@@H](O)C=C2CCN3Cc4cc5c(cc4[C@H]1C23)OCO5 (stereo partly drawn) ?
Shn3 inh set2: 20; PAX8 reporter: 102*; MITF TRPM1 inh: 63*; EBV LMP1 NFkB: 10

What do the screens show for `COc1ccc(/C=C/c2nc(C)c(-c3ccccc3)c(=O)[nH]2)cc1OC`?
aSyn 5UTR inh: 8; Shn3 inh set2: 13; PAX8 reporter: -25; MITF TRPM1 inh: 14; EBV LMP1 NFkB: 8

What do the screens show for `COc1ccccc1C#Cc1ccc2c(c1)O[C@H](CN(C)Cc1cncnc1)[C@H](C)CN([C@H](C)CO)S2(=O)=O`?
PAX8 reporter: 41

How did Cc1ccc(S(=O)(=O)Nc2ccc3c(c2)C(=O)N([C@H](C)CO)C[C@@H](C)[C@H](CN(C)C(=O)C2CCCCC2)OCCCC[C@H](C)O3)cc1 do in these assays?
PAX8 reporter: 75*

What do the screens show for `O=C(c1ccc(Cl)cc1)[C@@H]1[C@@H]2C(=O)N(c3ccccc3)C(=O)[C@@H]2C2c3ccccc3C=NN21` (stereo partly drawn)?
aSyn 5UTR inh: -3; Shn3 inh set2: -2; PAX8 reporter: 14; MITF TRPM1 inh: 6; EBV LMP1 NFkB: 1

What do the screens show for `NS(=O)(=O)c1ccc(NS(=O)(=O)c2ccc(Br)cc2)cc1`?
aSyn 5UTR inh: -10; Shn3 inh set2: -9; PAX8 reporter: 10; MITF TRPM1 inh: 15; EBV LMP1 NFkB: -7

What do the screens show for `CC1(C(=O)O)CCCN1C(=O)c1ccccc1OC(F)(F)F` (stereo not drawn)?
Shn3 inh set2: 1; PAX8 reporter: 73*

What do the screens show for `CN(C)c1ccc(Cc2ccc(N(C)C)cc2)cc1`?
Shn3 inh set2: -6; PAX8 reporter: 3; EBV LMP1 NFkB: 5

How did Cc1cc(C)cc(N(C(=O)c2csnn2)C(C(=O)NC(C)(C)C)c2ccccn2)c1 (stereo not drawn) do in these assays?
aSyn 5UTR inh: -25; Shn3 inh set2: 0; PAX8 reporter: 9; EBV LMP1 NFkB: 4

Results for Cc1nc2nc(C)n(CCN3CCOCC3)c(=O)c2c(-c2cccc([N+](=O)[O-])c2)c1C(=O)CCCCCCCCCCN1CCC(c2ccccc2)(c2ccccc2)CC1 ?
Shn3 inh set2: inconclusive; PAX8 reporter: 58; MITF TRPM1 inh: 99*; EBV LMP1 NFkB: 1

What do the screens show for `COc1ccc(Oc2ccc(/C=N/NC(=O)c3cccnc3)cc2[N+](=O)[O-])cc1`?
aSyn 5UTR inh: 8; Shn3 inh set2: 5; PAX8 reporter: -42; MITF TRPM1 inh: 9; EBV LMP1 NFkB: -7

What do the screens show for `CC(=O)c1sc(NC(=O)CCS(=O)(=O)c2ccc(Cl)cc2)nc1C`?
aSyn 5UTR inh: 3; Shn3 inh set2: -21; PAX8 reporter: 89*; MITF TRPM1 inh: -11; EBV LMP1 NFkB: -1

How did O=C(Oc1cccc(OC(=O)N2CCCCC2)c1)N1CCCCC1 do in these assays?
aSyn 5UTR inh: 23; Shn3 inh set2: 22; PAX8 reporter: 2; MITF TRPM1 inh: 10; EBV LMP1 NFkB: -7
